# Measurements taken from the supplement of paper PMC11738630.
# Tested on: Salmonella enterica serovar Typhimurium 14028s
# Experiment: approximate change in surviving CFU after surface colonization relative to water-only control (log10 CFU/mL change); higher = more surviving bacteria (less inhibition of surface colonization)
# Settings: not stated (Biolog proprietary concentration), surface: plastic 96-well plate, 20-24 h at 25 °C
smiles,measurement,setting,value
N[C@@H](Cc1ccccc1)C(=O)O [L-Phenylalanine],approximate change in surviving CFU (log10),"Biolog plate: PM2, Biolog well: H2",-0.322
same,approximate change in surviving CFU (log10),"Biolog plate: PM3, Biolog well: B8",-0.215
O=c1ccn([C@@H]2O[C@H](CO)[C@@H](O)[C@H]2O)c(=O)[nH]1 [Uridine],approximate change in surviving CFU (log10),"Biolog plate: PM1, Biolog well: D12",1.74
same,approximate change in surviving CFU (log10),"Biolog plate: PM3, Biolog well: F11",-0.236
NC(=O)C[C@H](N)C(=O)O [L-Asparagine],approximate change in surviving CFU (log10),"Biolog plate: PM1, Biolog well: D1",0.944
same,approximate change in surviving CFU (log10),"Biolog plate: PM3, Biolog well: A9",0.451
C[C@H](N)C(=O)O [L-Alanine],approximate change in surviving CFU (log10),"Biolog plate: PM1, Biolog well: G5",0.987
same,approximate change in surviving CFU (log10),"Biolog plate: PM3, Biolog well: A7",0.129
C[C@@H](O)[C@H](N)C(=O)O [L-Threonine],approximate change in surviving CFU (log10),"Biolog plate: PM1, Biolog well: G4",1.03
same,approximate change in surviving CFU (log10),"Biolog plate: PM3, Biolog well: B11",-0.129
O=C1CC[C@@H](C(=O)O)N1 [L-Pyroglutamic Acid],approximate change in surviving CFU (log10),"Biolog plate: PM2, Biolog well: H3",-0.0858
same,approximate change in surviving CFU (log10),"Biolog plate: PM3, Biolog well: D3",-0.258
N[C@@H](CCO)C(=O)O [L-Homoserine],approximate change in surviving CFU (log10),"Biolog plate: PM2, Biolog well: G7",0.923
same,approximate change in surviving CFU (log10),"Biolog plate: PM3, Biolog well: C11",0.365
CSCC[C@H](N)C(=O)O [L-Methionine],approximate change in surviving CFU (log10),"Biolog plate: PM2, Biolog well: G12",0.365
same,approximate change in surviving CFU (log10),"Biolog plate: PM3, Biolog well: B7",-0.88
Nc1ncnc2c1ncn2[C@@H]1O[C@H](CO)[C@@H](O)[C@H]1O [Adenosine],approximate change in surviving CFU (log10),"Biolog plate: PM1, Biolog well: E12",0.622
same,approximate change in surviving CFU (log10),"Biolog plate: PM3, Biolog well: F3",0.751
NC(=O)[C@H]1O[C@@H](O)[C@H](O)[C@@H](O)[C@@H]1O [Glucuronamide],approximate change in surviving CFU (log10),"Biolog plate: PM1, Biolog well: H7",1.03
same,approximate change in surviving CFU (log10),"Biolog plate: PM3, Biolog well: E6",0.622
O=C(O)[C@@H]1CCCN1 [L-Proline],approximate change in surviving CFU (log10),"Biolog plate: PM1, Biolog well: A8",0.107
same,approximate change in surviving CFU (log10),"Biolog plate: PM3, Biolog well: B9",0.0858
O=C(O)CO [Glycolic Acid],approximate change in surviving CFU (log10),"Biolog plate: PM1, Biolog well: F9",0.736
same,approximate change in surviving CFU (log10),"Biolog plate: PM2, Biolog well: E9",0.644
CC(N)=O [Acetamide],approximate change in surviving CFU (log10),"Biolog plate: PM2, Biolog well: G1",-0.365
same,approximate change in surviving CFU (log10),"Biolog plate: PM3, Biolog well: E4",-1.76
CC(C)[C@H](N)C(=O)O [L-Valine],approximate change in surviving CFU (log10),"Biolog plate: PM2, Biolog well: H4",0.15
same,approximate change in surviving CFU (log10),"Biolog plate: PM3, Biolog well: C2",-0.386
CC(=O)N[C@H]1C(O)O[C@H](CO)[C@H](O)[C@@H]1O (stereo partly drawn) [N-Acetyl-D-Galactosamine],approximate change in surviving CFU (log10),"Biolog plate: PM2, Biolog well: B1",0.622
same,approximate change in surviving CFU (log10),"Biolog plate: PM3, Biolog well: E12",-0.129
C[C@@H](N)C(=O)O [D-Alanine],approximate change in surviving CFU (log10),"Biolog plate: PM1, Biolog well: A9",0.622
same,approximate change in surviving CFU (log10),"Biolog plate: PM3, Biolog well: C3",0.343
NCCc1ccc(O)cc1 [Tyramine],approximate change in surviving CFU (log10),"Biolog plate: PM1, Biolog well: H4",0.537
same,approximate change in surviving CFU (log10),"Biolog plate: PM3, Biolog well: E3",-1.37
O=C(O)[C@@H]1C[C@@H](O)CN1 [Hydroxy-L-Proline],approximate change in surviving CFU (log10),"Biolog plate: PM2, Biolog well: G8",0.622
N[C@@H](CO)C(=O)O [L-Serine],approximate change in surviving CFU (log10),"Biolog plate: PM1, Biolog well: G3",1.07
same,approximate change in surviving CFU (log10),"Biolog plate: PM3, Biolog well: B10",0.107
N=C(N)NCCC[C@H](N)C(=O)O [L-Arginine],approximate change in surviving CFU (log10),"Biolog plate: PM2, Biolog well: G4",0.966
same,approximate change in surviving CFU (log10),"Biolog plate: PM3, Biolog well: A8",0.236
N[C@@H](Cc1c[nH]cn1)C(=O)O [L-Histidine],approximate change in surviving CFU (log10),"Biolog plate: PM2, Biolog well: G6",1.01
same,approximate change in surviving CFU (log10),"Biolog plate: PM3, Biolog well: B3",0.279
CC(C)C[C@H](N)C(=O)O [L-Leucine],approximate change in surviving CFU (log10),"Biolog plate: PM2, Biolog well: G10",0.451
same,approximate change in surviving CFU (log10),"Biolog plate: PM3, Biolog well: B5",-0.236
NCCCCN [Putrescine],approximate change in surviving CFU (log10),"Biolog plate: PM2, Biolog well: H8",0.322
same,approximate change in surviving CFU (log10),"Biolog plate: PM3, Biolog well: D11",-0.3
NCCC[C@H](N)C(=O)O [L-Ornithine],approximate change in surviving CFU (log10),"Biolog plate: PM2, Biolog well: H1",0.708
same,approximate change in surviving CFU (log10),"Biolog plate: PM3, Biolog well: C12",0.172
N[C@@H](CC(=O)O)C(=O)O [L-Aspartic Acid],approximate change in surviving CFU (log10),"Biolog plate: PM1, Biolog well: A7",0.644
same,approximate change in surviving CFU (log10),"Biolog plate: PM3, Biolog well: A10",0.451
OC[C@H]1O[C@H](O[C@H]2O[C@H](CO)[C@@H](O)[C@H](O)[C@H]2O)[C@H](O)[C@@H](O)[C@@H]1O [D-Trehalose],approximate change in surviving CFU (log10),"Biolog plate: PM1, Biolog well: A10",1.59
Cc1cn([C@H]2C[C@H](O)[C@@H](CO)O2)c(=O)[nH]c1=O [Thymidine],approximate change in surviving CFU (log10),"Biolog plate: PM1, Biolog well: C12",1.5
same,approximate change in surviving CFU (log10),"Biolog plate: PM3, Biolog well: F9",-0.193
N[C@@H](CCC(=O)O)C(=O)O [L-Glutamic Acid],approximate change in surviving CFU (log10),"Biolog plate: PM1, Biolog well: B12",1.24
same,approximate change in surviving CFU (log10),"Biolog plate: PM3, Biolog well: A12",0.279
O=c1[nH]cnc2c1ncn2[C@@H]1O[C@H](CO)[C@@H](O)[C@H]1O [Inosine],approximate change in surviving CFU (log10),"Biolog plate: PM1, Biolog well: F12",1.65
same,approximate change in surviving CFU (log10),"Biolog plate: PM3, Biolog well: F12",-0.365
CC[C@H](C)[C@H](N)C(=O)O [L-Isoleucine],approximate change in surviving CFU (log10),"Biolog plate: PM2, Biolog well: G9",0.794
same,approximate change in surviving CFU (log10),"Biolog plate: PM3, Biolog well: B4",-0.0429
N[C@H](CO)C(=O)O [D-Serine],approximate change in surviving CFU (log10),"Biolog plate: PM1, Biolog well: B1",1.14
same,approximate change in surviving CFU (log10),"Biolog plate: PM3, Biolog well: C8",0.279
N[C@H](CC(=O)O)C(=O)O [D-Aspartic Acid],approximate change in surviving CFU (log10),"Biolog plate: PM1, Biolog well: D2",1.01
same,approximate change in surviving CFU (log10),"Biolog plate: PM3, Biolog well: C5",0.816
NCC(=O)O [Glycine],approximate change in surviving CFU (log10),"Biolog plate: PM2, Biolog well: G5",0.494
same,approximate change in surviving CFU (log10),"Biolog plate: PM3, Biolog well: B2",0.15
